In PubChem BioAssay:
For some assays here: Potency and affinity values are given separately. Active and inactive are the calls of the source.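 Rule for the calls, unless noted: active = primary screen inhibitor hit that blocks the TRPC4 channel at some tested dose, yielding a dose curve; inactive = the rest.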

What was measured:
[1] = test system: TRPC4 beta (transient receptor potential cation channel C4), mouse; assay: TRPC4 cation channel opening, retest – cell-based, Fluo4 calcium, HEK293 TRPC4beta/mu-opioid, duplicates, 10 µM, confirmation (AID 2426;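 active = fluorescence ratio normalized to control raised more than 50% in primary screen plus both repeat runs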;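 for activation: percent rise of integrated ratio over buffer wells lacking compound which define 0%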); details: Fluo4 calcium fluorescence, at 10 µM; hits give high values
[2] = test system: transient receptor potential cation channel C4 beta (TRPC4), mouse; assay: TRPC4 cation channel opening, second retest – cell-based, second round, Fluo4, HEK293 TRPC4beta/mu-opioid, 1 µM, confirmation (AID 2461;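 active = primary screen active and over 50% activation in each of two duplicate runs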;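 for activation: 0% = wells without test compound as baseline of integrated fluorescence ratio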); details: Fluo4 calcium fluorescence, at 1 µM; hits give high values
[3] = test system: TRPC4 (transient receptor potential cation channel C4 beta), mouse; assay: potentiation of DAMGO EC20 TRPC4 response – cell-based, second round, Fluo-4, HEK293 TRPC4beta/mu-opioid, 1 µM, confirmation (AID 2554;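 active = primary screen hit whose fluorescence ratio, in both repeats, exceeds the weak agonist control mean by 3 SD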); details: DAMGO EC20, Fluo-4 calcium flux, at 1 µM; hits give high values
[4] = test system: TRPC4 beta (transient receptor potential cation channel C4), mouse; assay: potentiation of DAMGO EC20 TRPC4 response – cell-based, Fluo-4, HEK293 TRPC4beta/mu-opioid, confirmation (AID 2555;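 active = primary screen hit whose calcium fluorescence ratio, in both repeats, exceeds the weak agonist control mean by 3 SD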); details: DAMGO EC20, Fluo-4 calcium flux, at 10 µM; hits give high values
[5] = target: Short transient receptor potential channel 4 (Mus musculus) (UniProt Q9QUQ5); assay: blockers of DAMGO-evoked TRPC4 calcium flux – cell-based, Fluo4, HEK293 TRPC4beta/mu-opioid, confirmation (AID 2636;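 active = calcium signal cut by more than 3 SD below the full-agonist control yet still positive, in both repeats and the earlier primary screen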); details: at 10 µM; hits give high values
[6] = target: Short transient receptor potential channel 4 (Mus musculus) (UniProt Q9QUQ5); assay: blockers of DAMGO-evoked TRPC4 calcium flux – cell-based, second round, Fluo4, HEK293 TRPC4beta/mu-opioid, 1 µM, confirmation (AID 2637;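 active = calcium signal ratio cut to more than 3 SD under the fully stimulated control mean yet still positive, in both repeats and the primary screen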); details: at 1 µM; hits give high values
[7] = target: Short transient receptor potential channel 4 (Mus musculus) (UniProt Q9QUQ5); assay: potentiation of DAMGO-evoked TRPC4 calcium signal – cell-based, HEK293 TRPC4/mu-opioid, Fluo-4 calcium, EC20 DAMGO, dose response (AID 434941;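 active = earlier screen potentiator hit that boosts the TRPC4 ion channel at some dose, with a dose response; inactive = no potentiation, no dose response, or not a prior hit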;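 note: calcium entry triggered by an EC20 dose of DAMGO at the co-expressed mu-opioid receptor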)
[8] = target: Short transient receptor potential channel 4 (Mus musculus) (UniProt Q9QUQ5); assay: block of DAMGO-driven TRPC4 calcium entry – cell-based, HEK293 TRPC4/mu-opioid, Fluo-4 calcium, dose response (AID 434942)
[9] = target: Short transient receptor potential channel 6 (Mus musculus) (UniProt Q61143); assay: TRPC6 blockade by TRPC4 inhibitor hits – cell-based, HEK293, membrane potential dye, duplicate, selectivity assay for TRPC4 inhibitor project, confirmation (AID 434948;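 active = active in primary screen and both duplicates, each dropping signal beyond three positive-control SD with fluorescence still positive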); details: HEK293 TRPC6, membrane potential dye fluorescence, at 10 µM, stimulated with maximal-effect acetylcholine; hits give high values
[10] = target: Short transient receptor potential channel 6 (Mus musculus) (UniProt Q61143); assay: TRPC6 opening by TRPC4 activator hits – cell-based, HEK293, membrane potential dye, duplicate, selectivity assay for TRPC4 activator project, confirmation (AID 434950;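 active = membrane potential signal rise above negative control mean plus 3 SD in both duplicates, also active in the earlier TRPC4 screen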;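 for activation: 0% = buffer only wells and 100% = acetylcholine maximal-effect wells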); details: HEK293 TRPC6, membrane potential fluorescence, at 10 µM; activation: hits give high values; outcome: activation
[11] = target: Short transient receptor potential channel 6 (Mus musculus) (UniProt Q61143); assay: positive modulators of mouse TRPC6 channel – HEK293 cells, membrane potential dye, duplicate, selectivity assay for TRPC4 potentiator project, confirmation (AID 434952;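 active = compound raising the membrane signal above positive-control mean plus 3 SD in both repeats, and a primary screen hit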); details: HEK293 TRPC6, membrane potential dye fluorescence, at 10 µM, maximal acetylcholine added after compound; hits give high values
[12] = target: Short transient receptor potential channel 4 (Mus musculus) (UniProt Q9QUQ5); assay: calcium flux activators in TRPC4/5HT1a cells, counter-screen for TRPC4 activator project, cell-based, second counter screen, HEK293 TRPC4/5HT1a, Fluo-4 (AID 434977;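 active = calcium signal rise above buffer-control mean plus 5 SD in both duplicates, and also a hit in the primary screen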;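 for activation: plate controls were assay buffer for no effect and maximal serotonin response for full effect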); details: Fluo-4 calcium flux, at 10 µM; hits give high values
[13] = serotonin-gated TRPC4 signal block – cell-based, second counter screen, HEK293 TRPC4/5HT1a, Fluo-4, counter-screen for TRPC4 inhibitor project, confirmation (AID 434978;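 active = primary screen active whose calcium signal fell more than 3 SD beyond the full-serotonin control mean in both duplicate plates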;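 note: serotonin given first at submaximal then at maximal dose after compound preincubation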); details: Fluo-4 calcium flux, at 10 µM, serotonin added to trigger calcium flux; hits give high values
[14] = test system: TRPC4 (mouse), co-expressed with 5HT1a in HEK293; assay: enhancement of serotonin-evoked TRPC4 response – cell-based, second counter screen, HEK293 TRPC4/5HT1a, Fluo-4, counter-screen for TRPC4 potentiator project, confirmation (AID 434979;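 active = signal rise over 3 SD above mean of control wells given weak agonist, in both repeats and first screen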); details: Fluo-4 calcium flux, at 10 µM, serotonin added at its EC20 dose; hits give high values
[15] = nonspecific calcium rise without TRPC4 – cell-based, HEK293 mu-opioid receptor line, counter-screen for TRPC4 activator project, confirmation (AID 449723;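 active = hit in primary screen, with calcium signal over 5 SD above buffer well mean in both duplicates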;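 note: counter screen cells carry the mu-opioid receptor alone and lack TRPC4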); details: HEK293 mu-opioid cells, Fluo-4 calcium fluorescence, at 10 µM; hits give high values
[16] = nonspecific potentiation of DAMGO calcium response – cell-based, HEK293 mu-opioid receptor line, counter-screen for TRPC4 allosteric potentiator project, confirmation (AID 449724;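 active = calcium signal rise more than 3 SD above the low-dose agonist control mean, in both duplicate plates and the primary screen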); details: HEK293 mu-opioid receptor cells, Fluo-4 calcium flux, at 10 µM, compound added before EC20 DAMGO stimulus; hits give high values

Measured: activation

Sequence of Short transient receptor potential channel 6 (Mus musculus) (Q61143 whole entry, looked up): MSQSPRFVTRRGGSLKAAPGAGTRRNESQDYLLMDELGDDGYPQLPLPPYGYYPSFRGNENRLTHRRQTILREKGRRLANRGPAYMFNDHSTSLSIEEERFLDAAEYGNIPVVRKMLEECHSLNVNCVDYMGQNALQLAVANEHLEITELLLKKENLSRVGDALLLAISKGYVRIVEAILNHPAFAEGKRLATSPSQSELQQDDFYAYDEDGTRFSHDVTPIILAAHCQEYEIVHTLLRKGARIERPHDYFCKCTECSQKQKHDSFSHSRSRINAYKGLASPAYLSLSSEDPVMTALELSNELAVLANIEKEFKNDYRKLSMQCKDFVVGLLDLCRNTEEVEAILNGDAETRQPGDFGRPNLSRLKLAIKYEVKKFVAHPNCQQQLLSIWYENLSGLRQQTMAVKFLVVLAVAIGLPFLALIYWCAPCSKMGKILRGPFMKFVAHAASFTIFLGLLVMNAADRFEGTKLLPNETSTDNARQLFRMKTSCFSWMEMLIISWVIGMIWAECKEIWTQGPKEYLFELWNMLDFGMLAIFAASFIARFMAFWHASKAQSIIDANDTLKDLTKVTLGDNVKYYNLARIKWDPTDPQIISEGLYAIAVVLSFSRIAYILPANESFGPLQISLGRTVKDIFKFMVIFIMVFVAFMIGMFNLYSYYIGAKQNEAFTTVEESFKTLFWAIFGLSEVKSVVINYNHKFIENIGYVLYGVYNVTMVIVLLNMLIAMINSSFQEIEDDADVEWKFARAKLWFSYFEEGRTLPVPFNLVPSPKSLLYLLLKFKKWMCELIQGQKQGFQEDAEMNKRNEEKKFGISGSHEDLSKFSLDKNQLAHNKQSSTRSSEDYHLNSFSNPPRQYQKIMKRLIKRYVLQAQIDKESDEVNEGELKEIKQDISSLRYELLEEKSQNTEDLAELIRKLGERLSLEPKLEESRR
Sequence of Short transient receptor potential channel 4 (Mus musculus) (Q9QUQ5 whole entry, looked up): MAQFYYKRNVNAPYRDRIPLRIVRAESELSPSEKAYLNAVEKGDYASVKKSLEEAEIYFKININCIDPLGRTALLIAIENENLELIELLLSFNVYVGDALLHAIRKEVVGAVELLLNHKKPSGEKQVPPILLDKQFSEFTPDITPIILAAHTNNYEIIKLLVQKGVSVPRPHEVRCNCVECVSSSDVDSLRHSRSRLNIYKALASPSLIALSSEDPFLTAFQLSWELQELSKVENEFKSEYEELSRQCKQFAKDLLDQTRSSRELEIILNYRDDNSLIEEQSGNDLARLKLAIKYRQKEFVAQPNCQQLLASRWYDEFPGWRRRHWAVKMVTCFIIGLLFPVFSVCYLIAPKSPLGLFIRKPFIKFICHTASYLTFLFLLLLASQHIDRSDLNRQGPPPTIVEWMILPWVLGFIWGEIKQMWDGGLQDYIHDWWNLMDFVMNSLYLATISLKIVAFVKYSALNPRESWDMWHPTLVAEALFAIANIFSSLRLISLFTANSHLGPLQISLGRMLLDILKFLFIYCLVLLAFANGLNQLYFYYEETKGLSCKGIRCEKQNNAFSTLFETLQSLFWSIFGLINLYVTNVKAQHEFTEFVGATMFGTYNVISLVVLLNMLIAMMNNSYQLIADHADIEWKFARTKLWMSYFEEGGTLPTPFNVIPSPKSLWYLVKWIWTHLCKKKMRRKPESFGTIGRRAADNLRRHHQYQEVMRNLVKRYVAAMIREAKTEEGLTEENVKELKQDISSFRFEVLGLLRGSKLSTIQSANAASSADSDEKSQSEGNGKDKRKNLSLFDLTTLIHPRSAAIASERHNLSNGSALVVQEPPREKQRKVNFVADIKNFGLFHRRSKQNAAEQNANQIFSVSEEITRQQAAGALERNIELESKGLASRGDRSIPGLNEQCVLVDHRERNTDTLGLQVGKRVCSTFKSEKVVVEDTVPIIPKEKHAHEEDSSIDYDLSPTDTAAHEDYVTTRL

CCOc1ccc(S(=O)(=O)Nc2cccc(C(=O)NCC(c3ccccc3)N(C)C)c2)cc1 (centres undefined)
active: [1] 255% | [10] 43%
inactive: all other assays above

CCn1c(N2CCN(C(=S)NCCc3ccccc3)CC2)nc2ccccc21
active: [12] 21%
inactive: all other assays above

CCN1CCN(c2ccc(S(=O)(=O)N3CCOCC3)cc2NC(=O)c2ccccc2OC(F)F)CC1
active: [1] 204% | [2] 136% | [12] 77.8%
inactive: all other assays above

CCN(Cc1ccccc1)S(=O)(=O)c1ccc(C(=O)N(CCCN(C)C)c2nc3c(F)cccc3s2)cc1
active: [1] 76%
inactive: all other assays above

O=C(CC1C(=O)NCCN1Cc1cccc(Oc2ccccc2)c1)NCCc1ccccn1 (centres undefined)
active: [1] 99% | [12] 42.3%
inactive: all other assays above

CN1CCN(C(=O)c2cccn(Cc3c(Cl)cccc3Cl)c2=O)CC1
active: [1] 147% | [2] 88% | [12] 42.6%
inactive: all other assays above

O=C(N/N=C/c1ccco1)C1COc2ccccc2O1 (centres undefined)
active: [1] 80% | [12] 27.3%
inactive: all other assays above

COc1ccc(C(CNC(=O)CSc2ccccc2C)N(C)C)cc1 (centres undefined)
active: [1] 74% | [2] 73% | [10] 55%
inactive: all other assays above

COc1ccccc1N1CCN(C(c2cccs2)C(C)NC(=O)c2ccco2)CC1 (centres undefined)
active: [1] 73% | [10] 32%
inactive: all other assays above

CCn1c(N2CCN(S(=O)(=O)CC)CC2)nc2ccccc21
active: [1] 96% | [12] 19.2%
inactive: all other assays above

COC(=O)NCC(c1ccc2c(c1)OCO2)N1CCN(c2ccc(OC)cc2)CC1 (centres undefined)
active: [1] 85%
inactive: all other assays above

CCCCN(CC)CCNC(=O)c1ccc2c(Cl)c3c(nc2c1)CCC3
active: [1] 166% | [2] 142% | [12] 92.3%
inactive: all other assays above

O=C(CC1C(=O)NCCN1Cc1ccc(-c2ccccc2)cc1)NCCc1ccccn1 (centres undefined)
active: [1] 142% | [12] 34%
inactive: all other assays above

COc1ccc(C(=O)C2CCCN(C3Cc4ccccc4C3)C2)cc1OC (centres undefined)
active: [1] 128% | [10] 81.5% | [12] 110%
inactive: all other assays above
